Screens (PubChem)
Rows were chosen to be rich in hits. Some 3.8% of all compounds tested hit in one or more screens of this group.
ATXN2 expr inh – Primary qHTS for Inhibitors of ATXN expression; AID 1745845, 2022; 360,000 compounds, 0.72% hits; Potency, µM (highest dose often 57 µM), inactives show at the highest dose activity change, negative = inhibition, hits mostly inhibitors; HEK-293 ATXN2-luciferase reporter, luminescence, 24 h; further: on the % scale 0 is the no-effect control and ±100 the full control effect; nearly all actives have a fitted effect of over 55% in size
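ATXN2-luciferase reporter cells (luciferase flanked by upstream and downstream ATXN2 gene portions) were treated 24 h at 37 °C with compounds at up to 57 uM. SteadyGlo luminescence gave expression; GF-AFC fluorescence gave viability.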
A549 tox – Nrf2 qHTS screen for inhibitors: counterscreen for cytotoxicity; A549 ARE-Fluc cells, CellTiter-Fluor viability, 18-24 h; Potency, µM (doses to about 46 µM), inactives show at the highest dose activity change, negative = cytotoxicity, most hits filed as inhibitors; 390,000 compounds, 0.16% hits; further: on the % scale 0 is the no-effect control and ±100 the full control effect
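Cytotoxicity counterscreen: CellTiter-Fluor fluorescence was measured in A549 ARE_Fluc cells after 18-24 h of compound exposure in a concentration series. The subsequent BugLite luminescent read reports ARE-luciferase activity.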
Nrf2 block – Nrf2 qHTS screen for inhibitors; A549 ARE-Fluc reporter, luciferase luminescence, 18-24 h; Potency, µM (doses to about 46 µM), without a hit: at the highest dose activity change, negative = inhibition, actives largely listed as inhibitors; 360,000 compounds, 2.1% hits; further: on the % scale 0 is the no-effect control and ±100 the full control effect; nearly all actives have a fitted effect of over 60% in size
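Nrf2 function is reported as luminescence of an ARE-controlled luciferase in A549 cells. Compounds were tested at several concentrations, and a CellTiter-Fluor read on the same wells flagged cytotoxicity.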
TGFb inhibitor – qHTS for Inhibitors of TGF-b; Potency, µM (doses to about 46.1 µM), without a hit: top-dose activity, negative = inhibition, hits mostly inhibitors; HepG2 CAGA-GFP TGF-b/SMAD3 reporter, GFP fluorescence, 18 h; TGF-beta stimulated, 500 pg/mL final; 410,000 compounds, 1.2% hits; AID 588855, 2011; further: on the % scale 0 is the no-effect control and ±100 the full control effect; nearly all actives have a fitted effect of over 65% in size
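Inhibition of TGF-beta-driven CAGA-GFP reporter expression in HEPG2 cells is measured by cellular GFP fluorescence after 18 h stimulation with 500 pg/mL recombinant TGF-beta in 1% FBS medium at 37 degrees C.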
ATXN viability – Viability Counterscreen for Primary qHTS for Inhibitors of ATXN expression; AID 651635, 2014; S2 cells (HEK-293 line with an ATXN2-luciferase reporter) viability, CellTiter-Fluor protease fluorescence, 24 h; Potency, µM (series often up to 56.7 µM), hits mostly cytotoxic; 400,000 compounds, 0.49% hits; further: nearly all actives have a fitted effect of over 40% in size
HepG2 viability – qHTS for Inhibitors of TGF-b: Cytotox Counterscreen. HepG2 CAGA-GFP viability, ATP luminescence, 18 h. Potency, µM (titrated, usually from 46.1 µM), for inactives: top-dose activity change, negative = cytotoxicity, hits mostly cytotoxic. 410,000 compounds, 0.76% hits
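CellTiter-Glo luminescence gave cytotoxicity after 18 hours at 37 degrees C. The cells were HepG2 CAGA-GFP in 1% FBS DMEM, stimulated with 500 pg/mL TGF-beta after compound addition. %Activity was normalised to no-cell wells (complete cell-killing) and DMSO (no toxicity), and curves were fitted and classified.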
Active calls of the source: *; i = inactive; ? = inconclusive; . = no result shown; [ ] = another dose, or the depositor's remark. The call rests on the fitted dose curve; in most records, active means well fitted curve in the direction sought with a large enough effect; inconclusive means small, poorly fitted or top-dose-only effect, or another doubt; inactive means no such curve, though single readings can be large; an effect the other way counts as inactive or inconclusive. Potency means the concentration at half of the fitted maximal effect.

SMILES | ATXN2 expr inh | A549 tox | Nrf2 block | TGFb inhibitor | ATXN viability | HepG2 viability
CCC(NC(=O)NCc1cccnc1)(C(F)(F)F)C(F)(F)F | 5.4% | -0.7% | . | 11.6% | i | 3.0%
O=C(CCc1ccccc1)Nc1ncnc2c1C(c1ccccc1)c1c(ccc3ccccc13)O2 (centres undefined) | . | -7.4% | 4.61µM* | . | . | .
COc1ccc(-c2cc3nc(-c4ccccc4)cc(N4CCCC(O)C4)n3n2)cc1 (centres undefined) | . | ? | 13µM* | -21.7% | i | -15.3%
C=CCn1c(Sc2ncc([N+](=O)[O-])s2)n[nH]c1=O | ? | ? | 2.4% | 3.55µM* | 29.9µM* | -105.1%
Cc1ccc(CNCc2c(C(=O)O)n(Cc3ccc(C)cc3)c3cc(C)ccc23)cc1 | ? | ? | ? | 28.2µM* | . | -107.8%
Cc1cccc(NC(=O)CCN2CCN(c3ccccc3F)CC2)c1 | -10.7% | 2.2% | -8.6% | -18.9% | i | -10.4%
CCOc1ccc(OCCSc2ccc(S(=O)(=O)N3CCN(C)CC3)cn2)cc1 | . | -2.4% | ? | -27.5% | i | -4.8%
COc1ccc2c(c1)c1ccc3c(c1n2C)C(=O)C=CC3=O | . | -21.3% | -6.3% | ? | i | -21.7%
CC(C)(CC(=O)O)CC(=O)NNc1ncccc1C#N | 3.9% | -11.0% | -10.1% | 0.6% | i | -0.1%
O=C(Cn1cnc2ccccc21)Nc1ccc2c(c1)OCCCO2 | 9.3% | -14.5% | 13µM* | -12.0% | i | -1.5%
CN(C)c1ccc(C(=O)C=Cc2ccc([N+](=O)[O-])cc2)cc1 | . | . | . | -1.2% | i | -0.5%
COc1ccc(/C=N/NC(=O)C(=O)N2CCCCCC2)cc1O | -12.4% | 4.1% | -11.3% | 2.2% | i | -4.3%
O=C(Nc1cccc(S(=O)(=O)Nc2ccccc2F)c1)c1ccco1 | -2.9% | -3.1% | ? | 13.6% | ? | 14.6%
Cn1nc(-c2ccc(Cl)cc2)nc2c(=O)n(C)c(=O)nc1-2 | . | 8.2µM* | -123.6% | 1µM* | . | 1.26µM*
CCOC(=O)c1ccc(N2C(=O)c3n[nH]c(C)c3C2c2ccccc2OC)cc1 (centres undefined) | 0.0% | -1.9% | 8.2µM* | ? | ? | -41.1%
Cc1cc(-c2nnc(SCC(=O)Nc3ccc(C(F)(F)F)cc3)n2C)no1 | . | -14.3% | 23.1µM* | -4.3% | ? | -4.7%
C=CCC[C@@H](Cc1ccc(F)cc1)C(=O)OC[C@@H](Cc1ccccc1)NC(=O)[C@@H](CC=C)CC(=O)N[C@@H](CO)Cc1ccccc1 | -33.1% | 2.9% | -12.2% | -13.5% | i | -1.6%
COc1cccc(NC(=O)Cn2c(=O)n(-c3ccc(C)cc3)c(=O)c3ccccc32)c1 | -12.9% | -24.7% | -15.0% | 31.6% | i | -15.7%
C=Cc1ccc(Cn2c(C(=O)O)c(CNCc3ccccc3)c3ccc(C)cc32)cc1 | 0.0% | 16.4µM* | ? | ? | 15.8µM* | 20µM*
CCc1ccc(CNCc2c(C(=O)O)n(Cc3cccc(F)c3)c3cc(OC)ccc23)cc1 | ? | ? | -10.9% | ? | 31.6µM* | -101.3%
O=[N+]([O-])c1ccc(O)c(C2=NNC(c3ccccc3F)C2)c1 (centres undefined) | ? | 1.4% | 6.0% | 12.6µM* | i | -37.9%
Cc1ccc(C)c(NC(=O)CCc2nc(-c3ccc(C(C)(C)C)cc3)no2)c1 | ? | 0.3% | ? | ? | ? | -41.0%
CCOc1ccc(/C=C2\SC(=S)N(CCCC(=O)NCCCN3CCOCC3)C2=O)cc1 | 8.91µM* | ? | ? | ? | ? | -15.2%
O=c1c2ccccc2c(-c2n[nH]c(=S)o2)nn1Cc1ccccc1 | . | -3.5% | ? | -0.4% | i | -4.0%
O=C(NCCCNC(=O)c1ccc(-c2cc(Cl)ccc2Cl)o1)c1cnccn1 | 7.7% | 6.8% | ? | -5.7% | i | -9.4%
SMILES | ATXN2 expr inh | A549 tox | Nrf2 block | TGFb inhibitor | ATXN viability | HepG2 viability
Cn1ccc2c(-c3ccc(C(F)(F)F)cc3)cc3c(c21)C1CCC3O1 (centres undefined) | 0.2% | . | . | ? | i | -25.8%
CC(C)C(=O)N1CCN(c2nc(-c3ccccc3)c3c(c2C#N)CCCC3)CC1 | -34.4% | ? | 11.6µM* | ? | i | -32.8%
O=C1c2ccccc2C(=O)c2[nH]cnc21 | . | 0.3% | -15.8% | ? | ? | 5.3%
Oc1ccc(/C=C/c2nc(-c3ccccc3O)n(-c3ccccc3)n2)c(O)c1 | . | ? | ? | 11.2µM* | . | 14.1µM*
Cc1ccc(C(NC(=O)C(C)C)c2cc([N+](=O)[O-])c3cccnc3c2O)cc1 (centres undefined) | ? | ? | 18.4µM* | -14.8% | i | -3.6%
COc1cc(/C=C2\NC(=S)N(C)C2=O)ccc1O | -0.1% | ? | -3.8% | 24.7% | ? | -1.5%
Cn1c(N)c(C(=O)CSc2nc(C3CC3)n(-c3ccccc3)n2)c(=O)n(C)c1=O | . | -0.7% | -13.3% | 12.2% | i | 2.7%
Cc1cccc2cc(C#N)c(SCCN3CCCCC3)nc12 | 25.1µM* | -2.2% | -6.6% | ? | i | -21.2%
CCOc1cc(/C=C/C(=O)N(CC)CC(=O)NCc2cccs2)cc(Cl)c1OC | -12.2% | -5.0% | -17.1% | -14.4% | i | -1.3%
CC(=O)Nc1ccc(S(=O)(=O)NN=CCCc2ccccc2)cc1 | -5.5% | -2.7% | -7.6% | 10.1% | i | 2.9%
CCOC(=O)c1ccc(NC(=O)CC2C(=O)N(c3ccc(F)cc3)C(=O)N2Cc2cccnc2)cc1 (centres undefined) | . | 7.6% | -12.6% | 15.0% | . | 3.5%
Oc1cc(NCCc2cccnc2)cc2cccnc12 | 39.8µM* | -0.1% | 1.4% | ? | ? | 11.2µM*
CCN1CCc2c(OCC(=O)N3N=C(c4cccs4)CC3c3ccc(F)cc3)cccc2C1=O (centres undefined) | ? | -22.4% | 23.1µM* | -14.8% | i | -17.9%
COC(=O)c1sccc1N/N=C/c1cccc(Oc2ccccc2)c1 | 86.1% | -3.7% | ? | 4.4% | i | -51.6%
Cc1nn(-c2ccc(F)cc2)c(-n2cccc2)c1C(=O)NCCCN1CCN(c2cccc(Cl)c2)CC1 | ? | -12.6% | ? | 11.2µM* | ? | 17.8µM*
CCCCc1c(C)nc2c(-c3ccc(OC)cc3)c(C)[nH]n2c1=O | -25.5% | -15.7% | 20.6µM* | -33.5% | i | -27.1%
CC(CCc1ccccc1)NC(=O)Cn1c(=O)nc(-c2ccccc2F)c2cc(Cl)ccc21 (centres undefined) | . | ? | . | -0.9% | . | -4.2%
CCn1c(SCC(=O)Nc2ccc3c(c2)OCCO3)nnc1C1CC1 | 2.5% | -1.2% | -12.0% | 0.5% | i | 1.7%
